High-throughput results as filed in PubChem.
14-3-3 Bad inh = disrupts binding of bovine 14-3-3 zeta to phospho-Bad peptide | P63103 | inhibition, % at 21.7 µM | AID 781 | TR-FRET 14-3-3zeta/Dy647-pBad peptide displacement, 1 h | 0.71% of 220,000 active;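 active = inhibition above about 70%, limit read from the data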;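 also: 0% = full 14-3-3 plus peptide FRET controls and 100% = background without 14-3-3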
p47phox inh = p47phox (human) inhibition | P14598 | p47phox/p22phox peptide binding, fluorescence polarization, 2 h | inhibition, % at 24.7 µM | 0.53% of 220,000 active;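 also: 0% = p47phox with labelled peptide and 100% = labelled peptide alone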
eIF4E 4G PPI = blocks eIF4E binding to eIF4G; P63073+Q04637; TR-FRET eIF4E-eIF4GI(517-606) binding, 2 h; inhibition, % at 21.7 µM; 0.37% of 220,000 active;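 also: 0% = full FRET control wells and 100% = background wells lacking eIF4GI fragment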
Mcl1-Noxa inh = disrupts binding of human Mcl-1 to Noxa peptide; Q07820; 1.5% of 220,000 active; TR-FRET Mcl-1/Noxa peptide binding, 2 h; inhibition, % at 21.7 µM;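 active = compounds that cut the protein-peptide binding signal by more than 50% relative to plate controls in a single-dose test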;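 also: His-tagged Mcl-1 with rhodamine Noxa BH3 peptide and terbium anti-His antibody; 0% = Mcl-1 plus Noxa peptide wells and 100% = peptide-only wells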
Mcl-1 Bim block = human Bim-Mcl-1 interaction inhibition. Q07820. Bead-based flow cytometry, Bim peptide-Mcl-1 binding. inhibition, % at 10 µM. 0.1% of 190,000 active. AID 1009; in the data active = inhibition above about 40%;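 also: 0% = no compound tracer wells and 100% = peptide blocker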
Mcl1-Bid inh = disrupts binding of human Mcl-1 to Bid peptide; Q07820; TR-FRET Mcl-1/Bid-Dy647 peptide binding, 1536-well; inhibition, % at 21.7 µM; 0.97% of 220,000 active;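 active = compounds that cut the binding signal by more than half at the single screening dose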;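 also: His-tagged Mcl-1 with europium anti-His antibody binding Bid BH3 peptide; 0% = Mcl-1 plus peptide wells and 100% = peptide-only wells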
Numbers without * were called inactive; x = not tested or not shown; [ ] = dose if it differs, or a comment. Only some compounds are listed: those with a hit (about 3.3% of all), similar ones and a draw of the others.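 The calls were made as follows, unless noted: active = inhibition above about 30% (limit read from the data); inactive = the rest.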

SMILES	14-3-3 Bad inh	p47phox inh	eIF4E 4G PPI	Mcl1-Noxa inh	Mcl-1 Bim block	Mcl1-Bid inh
O=C1NC(=S)N(C(=O)c2ccc(F)cc2)/C1=C/c1cccnc1	4	-11	-3	9	x	15
O=C1/C(=C\c2ccco2)CCC/C1=C\c1ccco1	-13	-39	14	5	2	-69
CCCNC(=S)NCCN1CCCCC1	73*	-4	10	14	1	38
CCCC(=O)N(c1ccc(C(=O)O)cc1)c1nc(-c2ccccc2)c(C)s1	25	-4	2	20	0	-21
Cc1cccc(S(=O)(=O)C(C#N)c2nc3ccccc3nc2N2CC(C)OC(C)C2)c1 (centres undefined)	73*	-11	10	11	0	-4
COc1ccccc1N(Cc1cc(=O)[nH]c2ccccc12)C(=O)c1ccccc1	1	-8	58*	-13	x	-24
O=C(NC1=NCCS1)C12CC3CC(CC(C3)C1)C2	-8	-2	-2	19	0	-8
Cc1ccc(-c2cc(C(=O)Nc3ccccn3)c3ccccc3n2)o1	9	-9	27	82*	-2	0
CCOc1ccc(NC(=O)COc2ccc(C(=O)NCCc3ccccc3)cc2)cc1	72*[fluorescence artefact?]	-6	-1	-22	12	-14
CN1CCN(CCCNC(=O)c2ccc(/C=C3/Sc4ccccc4N(Cc4cccc(Cl)c4)C3=O)cc2)CC1	77*	78*	18	28	-1	-51
CC1c2ccccc2SC(CCCN(C)C)c2ccccc21 (centres undefined)	10	-5	4	17	-1	-32
COC(=O)CSc1nc2cc(OC)ccc2n1C	6	-12	0	12	x	20
CCn1cc(Br)c(C(=O)N2CCN(c3ccccc3)CC2)n1	72*	-2	1	16	3	0
Cc1ccc(/C=c2\sc3nc(-c4ccccc4Br)nn3c2=O)o1	-10	-112	12	79*	9	62*
CCOC(=O)c1cc(-c2ccco2)nc2c1c(C)nn2CCC#N	5	-17	-2	35	-5	8
CCOC(=O)C1CCN(c2nc(N)c3c(N)nc(SCC(=O)O)cc3c2C#N)CC1	23	-43	14	77*	x	-30
O=C(CCN1CCC(c2cccs2)=N1)c1cccs1	-15	-18	-5	10	x	-36
COc1ccccc1C(=O)N1CCN(C2CCN(Cc3ccccc3)CC2)CC1	84*	-10	-6	32	-8	48
O=C(CSc1nc2cc([N+](=O)[O-])ccc2n1-c1ccc(F)cc1)NC1CCS(=O)(=O)C1 (centres undefined)	12	-9	6	9	2	-5
NC(=O)c1ccc(N2CCN(c3ccc(O)cc3)CC2)c([N+](=O)[O-])c1	-11	2	5	64*	4	-38
CCOC(=O)c1c(CSc2ccccc2)n(C)c2cc(Br)c(OCC(O)CNC(CO)(CO)CO)cc12 (centres undefined)	-16	42*	-32	20	x	30
COc1cc(/C=N/NC(=O)C(=O)NCc2ccco2)ccc1O	-7	-22	-4	25	0	-33
Nc1cc2c(cc1[N+](=O)[O-])OCCO2	-6	-6	18	9	-3	-52
CCOC(=O)c1c(CS(=O)(=O)c2ccccc2)n(C)c2cc(Br)c(O)c(CN(C)C)c12	1	-5	1	62*	0	-26
CNC(=O)/C(C#N)=C/c1c(N(Cc2ccccc2)Cc2ccccc2)nc2c(C)cccn2c1=O	15	-6	8	-3	90*	30
SMILES	14-3-3 Bad inh	p47phox inh	eIF4E 4G PPI	Mcl1-Noxa inh	Mcl-1 Bim block	Mcl1-Bid inh
C=CCSc1nc2c(cc1C#N)CCC2	90*[fluorescence artefact?]	-8	-5	27	0	18
CCCCC(=O)NCc1ccc(Cl)cc1	0	-6	-24	16	-3	3
O=C(Nc1cccc(C(F)(F)F)c1)c1ccccc1NC(=O)C1CCCCC1	-3	-11	-4	8	-5	-8
O=C1C(=Cc2ccc(Br)o2)C(=O)c2ccccc21	89*[fluorescence artefact?]	-17	38*[fluorescence artefact?]	105*	2	76*
COc1ccc(C(=O)C2CCCN(Cc3cn[nH]c3-c3ccc(F)cc3)C2)cc1OC (centres undefined)	-13	2	-2	5	-4	96*
COC(=O)c1ccc(Oc2coc3cc(OCc4ccc([N+](=O)[O-])cc4)ccc3c2=O)cc1	-1	-10	0	55*	0	94*
C=CCOc1c(CNc2nccs2)cccc1OCC	0	36*	-6	9	-1	-20
C/C(N)=C(/C#N)C(=O)CSc1nnc(Nc2c(C)cccc2C)s1	4	-2	21	72*	-2	-14
CCN1CCCc2cc(CN(CCN3CCOCC3)C(=S)Nc3ccccc3OC)ccc21	-9	-7	6	60*	-2	-61
O=C(NC1CCCC1)C1CC(c2ccc(F)cc2)=NO1 (centres undefined)	-2	60*	-2	-5	0	-13
CC1CCC2(CC1)NC(=O)N(Cc1cc(=O)n3ccsc3n1)C2=O (centres undefined)	2	1	4	13	x	18
c1ccc2c(CSc3ncnc4nc[nH]c34)cccc2c1	-11	-14	-2	5	0	-10
Cc1cc(C)cc(OCC(=O)OCC(=O)N2CC(=O)Nc3ccccc32)c1	-15	-9	2	17	-1	-20
COc1ccc(N2CCN(c3oc(-c4ccccc4OC)nc3C#N)CC2)cc1	-11	54*	0	16	-6	-36
CN(Cc1ccccc1NS(=O)(=O)c1ccc2ccccc2c1)C1CCCCC1	-1	3	1	18	0	-11
CCO[C@H]1OC(C(=O)NCc2ccccc2)=C[C@@H](C2CC2)[C@@H]1CCCO	-2	-4	-1	4	-1	-2
CCO[C@@H]1OC(C(N)=O)=C[C@H](c2ccc3c(c2)OCO3)[C@H]1CCCO	0	-3	1	3	0	-7
O=C(C[n+]1ccn(CCCNP2(=O)C=C(c3ccccc3)OC(c3ccccc3)=C2)c1)c1cccs1	-4	-14	0	13	-1	1
C/C=C(/C)C(=O)Nc1cccc(C2=NOC3(C2)C[C@H](C(N)=O)N(C(=O)c2ccccc2)C3)c1 (some centres undefined)	-1	3	0	26	x	-27
CCC(C)N1CCNCC1 (centres undefined)	1	4	-1	26	4	-4
CCOC(=O)C1=C(O)c2ccccc2C(=O)/C1=C\c1ccc(C)cc1	-11	57*	6	79*	2	27
C/C=C(\C)CN1CCN(c2cccc(C)c2C)CC1	37	-15	3	-1	0	5
